Test results published in PubChem BioAssay AID686979 (National Center for Advancing Translational Sciences (NCATS), 2013).
Hit rate of the full screen: of about 420,000 compounds, about 50,000 (12%) were called active. A call without a number means that no potency is given here. Roughly 26% stayed inconclusive and do not appear here. Calls follow the shape of the dose curve; as a rule, active = well fitted inhibition curve with a large enough effect; inconclusive = small, poorly fitted or top-dose-only effect; inactive = flat fitted curve, though single readings scatter. Only a selection was taken, and actives are over-represented in it overall.

Experiment: qHTS for Inhibitors of human tyrosyl-DNA phosphodiesterase 1 (TDP1): qHTS in cells in presence of CPT; also: nearly all actives have a fitted effect of over 55% in size
Conditions: chicken DT40 Tdp1-/-;hTDP1 cells + 20 nM CPT, ATP luminescence, 48 h; series mostly up to 46.2 µM
Summary of the method: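 Cell growth measured by CellTiter-Glo luminescence after a minimum 48 h, 37 C compound exposure with 20 nM CPT in Tdp1-knockout DT40 cells stably expressing hTDP1, seeded 400/well; qHTS titration format.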
Potency is read from the fitted curve at half-maximal effect.

| Structure (SMILES) | Potency |
| --- | --- |
| O=C(Nc1cccc(OC(=O)N2CCCCC2)c1)N1CCOCC1 | inactive |
| O=C(N/N=C/c1ccc([N+](=O)[O-])o1)c1cc([N+](=O)[O-])cc([N+](=O)[O-])c1O | inactive |
| c1cc2c(c(NC3=NCCCS3)c1)CCCC2 | inactive |
| O=C(O)/C=C/c1ccc2c(c1)OCO2 | inactive |
| Cc1c(Oc2cc(NN3CCCCC3)c([N+](=O)[O-])cc2[N+](=O)[O-])cccc1[N+](=O)[O-] | inactive |
| CC(=O)N1CN2CN(C(C)=O)CC(C(=O)c3ccc(Br)cc3)(C2)C1 | inactive |
| CC[N+](CC)(CC)CCCCCCCCCC[N+](CC)(CC)CC | inactive |
| C[C@@H]1CC[C@@]2(OC1)O[C@H]1C[C@H]3[C@@H]4CC=C5C[C@@H](O)[C@H](O)C[C@]5(C)C4CC[C@]3(C)[C@H]1[C@@H]2C (some centres not stated) | 20.6 µM (active) |
| C[N+]1(C)CCOC(O)(c2ccc(-c3ccc(C4(O)C[N+](C)(C)CCO4)cc3)cc2)C1 (configuration not stated) | inactive |
| CC(C)Nc1nc(Cl)nc(NC(C)C)n1 | inactive |
| CCOP(=O)(OCC)C(NC(=O)c1ccc(C)cc1)C(Cl)(Cl)Cl (configuration not stated) | inactive |
| CC1(C)C(c2ccccc2)=NC(c2cccnc2)=[N+]1[O-] | inactive |
| COc1ccc(CNC(=O)c2cc3c(-c4ccccc4F)nn(C)c3s2)c(OC)c1 | 4.11 µM (active) |
| COc1ccccc1OC(=O)c1ccc(C)c(S(=O)(=O)N2CCOCC2)c1 | inactive |
| CCOc1ccc(CN(CCCl)CCCl)cc1C(=O)OC | 4.11 µM (active) |
| CCOP(=O)(OCC)C(NC(=O)c1ccc(OC)cc1)C(Cl)(Cl)Cl (configuration not stated) | inactive |
| COc1ccccc1-n1c(O)c(C=NC2CC2)c(=O)[nH]c1=O | inactive |
| CC(=NC1CCN(Cc2ccccc2)CC1)c1c(O)n(C)c(=O)n(C)c1=O | inactive |
| CC12CN3CC(C)(CN(C1)C3c1cccs1)C2 (configuration not stated) | inactive |
| CC1([N+](=O)[O-])COP(=O)(Nc2ccc(F)cc2)OC1 (configuration not stated) | inactive |
| O=c1[nH]c2ccccc2n1C1CCN(C(c2ccccc2)c2nnnn2Cc2ccccc2)CC1 (configuration not stated) | 18.4 µM (active) |
| CO[C@@H]1C[C@@H](C[C@H]2CC[C@H](C)[C@@H]([C@@H](C)C(=O)O)O2)O[C@]2(O[C@](C)([C@H]3CC[C@@](C)(C4OC([C@H]5O[C@@](O)(CO)[C@H](C)C[C@@H]5C)C[C@@H]4C)O3)C[C@H]2C)[C@@H]1C (some centres not stated) | 0.588 µM (active) |
| COC(=O)C(c1ccccc1)N1CCCCCC1 (configuration not stated) | inactive |
| COc1cc2[nH]c(C)c(CCN3CCN(c4ccccc4)CC3)c2cc1OC | 7.94 µM (active) |
| CCOC(=O)C1(Cc2ccc(Cl)cc2)CCN(C(C)CCn2cccn2)CC1 (configuration not stated) | inactive |
| O=c1c2ccccc2nc(/C=C/c2ccc(F)cc2)n1-c1ccccc1O | 23.1 µM (active) |

| Structure (SMILES) | Potency |
| --- | --- |
| CCOC(=O)[C@]12Cc3ccccc3[C@H]1N(C1CCCCC1)C(=O)c1cc(OC)ccc12 | 2.91 µM (active) |
| O=C1NC(=O)C(Cc2ccccc2)C(=O)N1 | inactive |
| CC(=O)Cc1ccc(OC(C)C)cc1 | inactive |
| C=CC12CN(C)[C@@H]3C4CO[C@H](C[C@H]41)[C@]1(C(=O)Nc4ccccc41)[C@@H]32 (some centres not stated) | inactive |
| c1ccc2sc(N3CCNCC3)nc2c1 | inactive |
| COc1ccccc1C1=NCc2nnc(CSC)n2-c2ccc(Cl)cc21 | inactive |
| CC(C)(C)[C@]1(O)C[C@@H]2OC(=O)C[C@@]23C(=O)O[C@@H]2OC(=O)[C@H](O)[C@]213 | inactive |
| COc1cc(C(=O)N2Cc3ccc(Br)cc3-n3nncc3C2)cc(OC)c1OC | inactive |
| CN(C)c1cccc(C(=O)Nc2nc3ccc(S(=O)(=O)NC(C)(C)C)cc3s2)c1 | 10.3 µM (active) |
| C=C(C)C1(CCCC)C(=O)NC(=S)NC1=O | inactive |
| COP(=O)(NS(=O)(=O)c1ccccc1)OC | inactive |
| COc1ccc2c(c1O)-c1cccc3c1[C@@H](C2)N(C)CC3 | inactive |
| CCN(CC)C(=O)Oc1ccc(NC(=O)N2CCOCC2)cc1 | inactive |
| CC1=C2C(=O)C3C(CC=C4CC(OC5OC(O)C(O)C(O)C5CO)CCC43C)C2CCC12OC1CC(C)CNC1C2C (configuration not stated) | inactive |
| c1ccc(N2Cc3ccccc3-n3nncc3C2)nc1 | inactive |
| CC(=NCC1CCCO1)c1c(O)n(-c2ccccc2)c(=O)[nH]c1=O (configuration not stated) | inactive |
| CCOP(=O)(OCC)C(NC(=O)NC)C(N)=O (configuration not stated) | inactive |
| COC(=O)C1=C(c2ccc(F)cc2OCc2ccccc2)C[C@@H]2CC[C@H]1N2C(=O)NCc1ccc(OC)c(OC)c1 | 18.4 µM (active) |
| N#CC1=C(N)Oc2c(c(=O)oc3ccccc23)C1c1ccccc1OC(=O)c1cccs1 (configuration not stated) | 18.4 µM (active) |
| CCCC[N+]1(C)C2CC(OC(=O)C(CO)c3ccccc3)CC1C1OC12 (configuration not stated) | inactive |
| C[C@]12CCC3C(CC[C@H]4[C@H](O)[C@H](O)CC[C@]34C)C1CCC2=O (some centres not stated) | 16.4 µM (active) |
| Cc1ccc(OC(=O)N(C)C[C@@H]2OCc3cnnn3CCCC(=O)N([C@H](C)CO)C[C@@H]2C)cc1 | inactive |
| COc1ccc2cc1Oc1ccc(cc1)C[C@H]1c3cc(c(OC)cc3CCN1C)Oc1c(O)c(OC)cc3c1[C@H](C2)N(C)CC3 | 8.2 µM (active) |
| CNC(=O)Nc1ccc(C(O)(C(=O)OC)C(F)(F)F)cc1 (configuration not stated) | inactive |
| COc1ccccc1N=Nc1c(O)[nH]c(=S)[nH]c1=O | inactive |
| O=C(/C=C/c1cccs1)c1cc(Cl)ccc1OC(=O)N1CCOCC1 | 16.4 µM (active) |

| Structure (SMILES) | Potency |
| --- | --- |
| O=C(O)CCn1cc(C=C2C(=O)NC(=S)NC2=O)c(-c2cccc(Br)c2)n1 | inactive |
| CC(=C1C(=O)c2ccccc2C1=O)N1CCN(CCN=Cc2c(O)n(C)c(=O)n(C)c2=O)CC1 | inactive |
| CC(=O)c1c(O)c(C)c(O)c(Cc2c(O)c3c(c(C(=O)/C=C/c4ccccc4)c2O)OC(C)(C)C=C3)c1O | 29.9 µM (active) |
| Oc1cc2c(cc1CN1CCN(c3ccccc3)CC1)OCO2 | inactive |
| CN(C(=O)CSc1nc2ccc(NC(=O)COc3ccccc3)cc2s1)c1ccccc1 | 25.9 µM (active) |
| O=C1NC(=O)C(C/C=C/c2ccccc2)C(=O)N1 | inactive |
| COc1ccc2[nH]cc(CCNCc3ccc(Br)cc3)c2c1 | 13 µM (active) |
| Fc1ccc(C(OCCN2CCN(C/C=C\c3ccccc3)CC2)c2ccc(F)cc2)cc1 | 5.31 µM (active) |
| CCOC(=O)C(O)(c1ccc(N)c(OC)c1)C(F)(F)F (configuration not stated) | inactive |
| CCOP(=S)(OCC)C(O)CCCCCn1c(=O)c(F)cn(C2CCCO2)c1=O (configuration not stated) | inactive |
| Cc1cc(-c2ccc(N)c(C)c2)ccc1N | inactive |
| O=C(N/N=C/c1c(O)n(C2CC2)c(=S)[nH]c1=O)c1ccccc1Cl | inactive |
| CSc1ccc(C(=O)C2CCCN(Cc3ccn[nH]3)C2)cc1 (configuration not stated) | inactive |
| O=c1[nH]c(=S)n(C2CC2)c(O)c1/C=N/N1CCOCC1 | inactive |
| CC(C)=C[C@@H]1[C@@H](C(=O)OCc2coc(Cc3ccccc3)c2)C1(C)C | inactive |
| CN1CCC(OC(=O)c2cccc(F)c2)CC1 | inactive |
| CCOc1cccc(=NC2CCCCC2)c2c(C)[nH]c(C)c12 | 5.8 µM (active) |
| COC(=O)C1=C(c2ccc(F)cc2OCc2ccccc2)C[C@@H]2CC[C@H]1N2C(=O)NCc1ccc(Cl)cc1 | 20.6 µM (active) |
| CCN(CC)C(=O)c1ccc(NC(=O)c2cc(-n3cnnc3)ccc2Cl)cc1 | inactive |
| CC1CCC(N(C)C2CCN(C)CC2)CC1 (configuration not stated) | inactive |
| CC(=O)OC1C2(CC3N4C(=O)C5(CO)SSC4(CC31O)C(=O)N5C)OC(C)C(C)(C)C2=O (configuration not stated) | 0.146 µM (active) |
| CN(C)C(=O)Oc1cc(OC(=O)N(C)C)cc(C(O)CNC(C)(C)C)c1 (configuration not stated) | inactive |
| O=C1NC(=O)N(Cc2ccco2)C(=O)/C1=C\c1cccn1CCOc1ccccc1 | inactive |
| CNCC[C@H](Oc1ccc(C(F)(F)F)cc1)c1ccccc1 | 7.5 µM (active) |
| O=C(OCCN1CCOCC1)C1(c2ccccc2)CCCC1 | inactive |
| Oc1ccc2c3c1OC1[C@H](O)CC[C@@]4(O)[C@@H](C2)N(CC2CC2)CC[C@]314 (some centres not stated) | inactive |

| Structure (SMILES) | Potency |
| --- | --- |
| COc1ccc(-n2c(-c3ccccc3)nc3ccccc3c2=O)cc1 | 18.4 µM (active) |
| CCOC(=O)[C@]12Cc3cc(OC)ccc3[C@H]1N(C(C)C)C(=O)c1ccccc12 | 13 µM (active) |
| COc1ccc(C)cc1N(CC(=O)N1CCC(C)CC1)S(=O)(=O)c1ccc(C)cc1 | 18.4 µM (active) |
| CC[N+]1(C)CCCC(OC(=O)C(O)(c2ccccc2)c2ccccc2)C1 (configuration not stated) | inactive |
| c1csc(CN2CCCC3(CCNCC3)C2)n1 | inactive |
| CC(C)c1ccc(-n2c(O)c(/C=N/N3CCOCC3)c(=O)[nH]c2=S)cc1 | inactive |
| COC(=O)C1=C(c2ccc(-c3ccccc3)c(F)c2)C[C@@H]2CC[C@H]1N2C(=O)NCc1ccc(F)cc1 | 16.4 µM (active) |
| CC(C)c1ccc(OCC(=O)N2CCCN(C)CC2)cc1 | inactive |
| CCOC(=O)C1(c2ccccc2)CCN(CC(O)c2ccc(NC(C)=O)cc2)CC1 (configuration not stated) | inactive |
| Cn1cc(/C=C/c2nc3ccccc3c(=O)n2-c2ccccc2)c2ccccc21 | 10.3 µM (active) |
| Cc1ccc(P(=S)(c2ccc(C)o2)N2CCOCC2)o1 | inactive |
| COC1=CC=C2[C@H]3Cc4ccc(OC)c5c4[C@@]2(CCN3C)C1O5 (some centres not stated) | inactive |
| COC(=O)N1C(c2ccccc2)C1c1ccccc1 (configuration not stated) | inactive |
| CC=C(C)C(=O)OC1CCN2CC=C(COC(=O)C(O)(C(C)OC)C(C)(C)O)C12 (configuration not stated) | inactive |
| CN(C)C(=O)Oc1ccc(OCc2cccc[n+]2C)cc1 | inactive |
| CC(C)Oc1cccc(C(=O)C2CCCN(C3CCOCC3)C2)c1 (configuration not stated) | inactive |
| Cc1cccc(NC(=O)OC2CN3CCC2CC3)c1 (configuration not stated) | inactive |
| CC1CCCN1CCC(C(N)=O)(c1ccccc1)c1ccccc1 (configuration not stated) | inactive |
| COC(=O)C[C@H]1CC[C@H]2NC[C@@H](O)COC[C@@H]2O1 | inactive |
| CCOC(=O)C(O)(c1ccc(NC(=O)c2ccco2)c(OC)c1)C(F)(F)F (configuration not stated) | inactive |
| CCOC(=O)C1CN(C)CCC1=O (configuration not stated) | inactive |
| CCCC(C)n1[nH]c(=O)c2c1NC(=O)CSC2c1ccc(OC)c(OC)c1 (configuration not stated) | inactive |
| COC12CC[C@@]3(C[C@@H]1C(C)(O)C(C)(C)C)[C@H]1Cc4ccc(O)c5c4[C@@]3(CCN1CC1CC1)[C@H]2O5 (some centres not stated) | 24.1 µM (active) |
| COc1cc(OC)cc(C2(C#N)CCN(C)CC2)c1 | inactive |
